Data: PubChem BioAssay (Tox21)
Records with an inconclusive call do not appear. Activity calls are given as the source filed them. The call rests on the fitted dose curve; in most records, active means well fitted activation curve with a large enough effect in the repeat runs; inconclusive means weak or mixed curves; inactive means flat fitted curve, though single readings scatter.

Experiment: A CellTox Green Cytotoxicity Assay to monitor cytotoxicity in HEK293 cells - 24 hour (AID 1224875); further: nearly all actives have a fitted effect of over 45% in size
Details: CellTox Green fluorescence; series mostly up to 76.8 µM; activity change: at the top concentration
Description: National Center for Advancing Translational Sciences [NCATS]
NIH Chemical Genomics Center [NCGC]
U.S. Environmental Protection Agency [EPA]
National Institutes of Environmental Health Sciences [NIEHS]
National Toxicology Program [NTP]
Cell-based models are critical for drug discovery. Determining the natural cytotoxic effects resulting from test compounds is an essential research activity. A CellTox Green Cytotoxicity Assay to monitor cytotoxicity in real time of continues cell culture during 40 hours of the compound treatment was used to screen Tox21 10K library compounds in Hek293 cells. CellTox Green Cytotoxicity Assay is a nonlytic, homogeneous, biofluorescent method to measure cytotoxicity in cell culture after experimental manipulation. The assay system uses a proprietary asymmetric cyanine dye that is excluded from viable cells but preferentially stains the dead cell's DNA. […] Viable cells produce no appreciable increases in fluorescence. Therefore, the fluorescence signal produced by the binding interaction with dead cell DNA is proportional to cytotoxicity.
The mixture of Hek293 cell suspension and reagents were dispensed at 600cells/6 ul/well in 1536-well tissue culture treated black solid bottom plates using a Multidrop dispenser. After the assay plates were incubated at a 37 C/5% CO2 incubator for 5 hours, 23 nL of compounds dissolved in DMSO, positive and negative controls was transferred to the assay plate by a pintool work station. The plates were incubated at 37 C for 40 hours. The fluorescence intensity were measured at 0h, 8h, 16h, 24h, 32h and 40h time points using ViewLux plate reader during compound treatment.
On the % scale 0 is the no-effect control and ±100 the full control effect; potency means the concentration at half of the fitted maximal effect.

Row | Structure (SMILES) | activity change | Potency
1 | O=C(O)c1cccc(Cl)c1 | 0.465% (inactive) | –
2 | CC(C)CC(N(C)C)C1(c2ccc(Cl)cc2)CCC1 (stereo not given) | – | 23.9 µM (active)
3 | Nc1cc2c3c(c1)C(c1ccccc1)=N[C@@H](NC(=O)c1cccnc1)C(=O)N3CC2 | -16% (inactive) | –
4 | Nc1cc(Cl)ccc1O | -7.46% (inactive) | –
5 | C#C[C@]1(O)C=C[C@H]2[C@@H]3CCC4=CC(=O)CC[C@@H]4[C@H]3CC[C@@]21CC | 3.36% [at 35.3 µM, hits give high values] (inactive) | –
6 | c1coc(-c2nc3ccccc3[nH]2)c1 | 9.3% (inactive) | –
7 | Nc1ccccc1Cl | 5.65% (inactive) | –
8 | CC(N)=S | -3.05% (inactive) | –
9 | CCC#N | -1.23% (inactive) | –
10 | NC1=NC(=O)C(c2ccccc2)O1 (stereo not given) | -0.938% [at 35.3 µM, hits give high values] (inactive) | –
11 | CCOP(=S)(OCC)Oc1ncn(-c2ccccc2)n1 | -3.91% (inactive) | –
12 | CC(C)COP(=O)(OCC(C)C)OCC(C)C | -4.69% (inactive) | –
13 | COc1cccc2c1cc([N+](=O)[O-])c1c(C(=O)O)cc3c(c12)OCO3 | 12.9% (inactive) | –
14 | COc1cc2c(cc1OC)[C@@]13CCN4CC5=CCO[C@H]6CC(=O)N2[C@H]1[C@H]6[C@H]5C[C@H]43 | -0.107% (inactive) | –
15 | CC1(C)CON(Cc2ccccc2Cl)C1=O | -8.37% (inactive) | –
16 | CSc1ccc(C(=O)C(C)(C)N2CCOCC2)cc1 | -17.6% (inactive) | –
17 | CC1=C(C(=O)O)N2C(=O)[C@@H](N)[C@H]2SC1 | -5.37% [at 15.8 µM, hits give high values] (inactive) | –
18 | CCC(C)n1c(=O)[nH]c(C)c(Br)c1=O (stereo not given) | -0.693% (inactive) | –
19 | O=C(CCCN1CCC(n2c(=O)[nH]c3ccccc32)CC1)c1ccc(F)cc1 | 2.41% [at 35.3 µM, hits give high values] (inactive) | –
20 | N#Cc1c(Cl)cccc1Cl | 7.2% (inactive) | –

Row | Structure (SMILES) | activity change | Potency
21 | O=C(CCN1CC1)OCC(CO)(COC(=O)CCN1CC1)COC(=O)CCN1CC1 | -9.09% (inactive) | –
22 | CNC(=O)Oc1ccccc1C1OCCO1 | -0.561% (inactive) | –
23 | CC(C(O)c1ccccc1)N(C)C/C=C/c1ccccc1 (stereo not given) | 1.75% [at 35.3 µM, hits give high values] (inactive) | –
24 | N#CC(Cl)(Cl)Cl | 15.4% (inactive) | –
25 | CCN(CC)C(=O)[C@@H]1C=C2c3cccc4[nH]cc(c34)C[C@H]2N(C)C1 | 14.1% [at 200 µM, hits give high values] (inactive) | –
26 | O=C1CN2CCOC2(c2ccccc2Cl)c2cc(Cl)ccc2N1 (stereo not given) | -1.52% [at 35.3 µM, hits give high values] (inactive) | –
27 | BrCCCCCCBr | -2.06% (inactive) | –
28 | CCCCc1c(C)nc(NCC)[nH]c1=O | 0.262% (inactive) | –
29 | O=[N+]([O-])c1cccc2c([N+](=O)[O-])cccc12 | -2.52% (inactive) | –
30 | COC(=O)c1c(C(F)F)nc(C(F)(F)F)c(C2=NCCS2)c1CC(C)C | -0.23% (inactive) | –
31 | CCOP(=S)(OCC)Oc1cc(-c2ccccc2)on1 | -0.901% (inactive) | –
32 | NC(=O)c1cc([N+](=O)[O-])cc([N+](=O)[O-])c1 | 22.4% [at 35.3 µM, hits give high values] (inactive) | –
33 | O=C(O)C(Br)CBr (stereo not given) | -14.6% (inactive) | –
34 | Oc1c(Cl)cccc1Cl | 1.7% (inactive) | –
35 | O=C(Cc1ccccc1)OCc1ccccc1 | 28.8% (inactive) | –
36 | CCCSP(=S)(OCC)Oc1ccc(Cl)cc1Cl (stereo not given) | -3.75% (inactive) | –
37 | OC(Cn1cncn1)(c1ccc(F)cc1)c1ccccc1F (stereo not given) | -0.601% (inactive) | –
38 | COC(=O)c1ccccc1S(=O)(=O)NC(=O)N(C)c1nc(C)nc(OC)n1 | 0.763% (inactive) | –
39 | CCC(=O)c1ccccc1 | 2.09% (inactive) | –
40 | COc1ncc(F)c2nc(S(=O)(=O)Nc3c(F)cccc3F)nn12 | – | 12.4 µM (active)
